The source of these data is PubChem BioAssay (NCI).

SMILES strings stand for the structures. This is part of a sample that, as a whole, favours compounds with a hit. Of some 83,000 tested, about 20% had one in any assay.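 The test compound was applied at a single concentration to cells in 96-well plates for 48 hours, and percent growth was recorded.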 Unmarked numbers belong to inactive results. Activity calls are given as the source filed them. How the source made its calls: active means growth percent below 10; inactive means the rest.

What all share (assay): NCI-60 one-dose screen, 48 h (100 = growth as untreated, 0 = no growth, -100 = all killed)
One test concerns DU-145 prostate. Particulars: 10 µM unless noted.
A further test has as its system K-562 leukemia. Particulars: 10 µM unless noted.
A further test concerns MALME-3M melanoma. As to conditions: 10 µM unless noted.
The next test deals with MDA-MB-231 breast. As to conditions: 10 µM unless noted.
The subject of a further test is RXF 393 renal. Particulars: 10 µM unless noted.
For another test, the system named is SF-268 CNS. As to conditions: 10 µM unless noted.
A further test relates to SF-295 CNS. Particulars: 10 µM unless noted.
Another test deals with SF-539 CNS. As to conditions: 10 µM unless noted.
For the next test, the system named is M14 melanoma. As to conditions: 10 µM unless noted.
The test system of the next test is UACC-257 melanoma. Particulars: 10 µM.

As for `Cc1ccnc2nc(C(=O)OCC(=O)Nc3ccc(-c4ccccc4)cc3)nn12`, the growth in the test with DU-145 prostate is 109%; in the test with K-562 leukemia, 61.8%; in the test on MALME-3M melanoma it was 115%; with MDA-MB-231 breast it was 104%; in the test on RXF 393 renal, 49.7%; in the test on SF-268 CNS it was 113%. The growth was 92.7% in the test on SF-295 CNS, 95.6% in the test on SF-539 CNS and 99.9% in the test on M14 melanoma.
For `CCCC1OC(c2ccc(C(C)C)cc2)OCC1CC` (stereo not given), the growth was 110% in the test on DU-145 prostate; 102% with K-562 leukemia; 106% in the test with MALME-3M melanoma; 107% in the test with MDA-MB-231 breast; 115% in the test on RXF 393 renal; 103% with SF-268 CNS. For the same compound, the results for the growth in the test on SF-295 CNS, in the test with SF-539 CNS and in the test on M14 melanoma were 104%, 96.3% and 101%, respectively.
Consider `Cc1cc(Nc2nc(C(=O)Nc3ccccc3)nc3ccccc23)n[nH]1`, for which the growth was 66.2% in the test on DU-145 prostate; 48.7% in the test on K-562 leukemia; 61.5% in the test on MALME-3M melanoma; 85.4% in the test on MDA-MB-231 breast; 71% in the test with SF-268 CNS; 53.9% in the test on SF-295 CNS. Besides, the growth is 78.7% in the test on SF-539 CNS, 83% in the test with UACC-257 melanoma and 50.9% in the test on M14 melanoma.
Take `COc1cc(-c2n[nH]nc2-c2ccc3c(c2)OCCO3)cc(OC)c1OC`: the growth was 10% with DU-145 prostate; 8.96% (active) with K-562 leukemia; 69.7% in the test on MALME-3M melanoma; 33.3% with MDA-MB-231 breast; 15.9% in the test on SF-268 CNS; 2.6% (active) in the test on SF-295 CNS. Moreover, the growth was -35.9% (active) in the test with SF-539 CNS, 61.7% in the test with UACC-257 melanoma and 16.5% in the test with M14 melanoma.
Take `COc1ccc(OC)c(NC(=O)c2cc(S(=O)(=O)N3CCc4ccccc43)ccc2OC)c1`: the growth with DU-145 prostate was 84.9%; with K-562 leukemia it was 103%; in the test with MALME-3M melanoma, 111%; in the test with MDA-MB-231 breast, 71.8%; in the test with SF-268 CNS, 95.9%; in the test on SF-295 CNS it was 73.4%. For the same compound, the values for the growth in the test on SF-539 CNS and in the test with M14 melanoma were 82.9% and 98.8%, respectively.
As for `CCN1C(=O)N(CC)C2Nn3c(s/c(=C\c4cccc(F)c4)c3=O)=NC21` (stereo not given), the growth in the test on DU-145 prostate is 59.1%; with K-562 leukemia, 26.8%; with MALME-3M melanoma, 72.3%; in the test on MDA-MB-231 breast, 66.5%; in the test on SF-268 CNS, 76.1%; with SF-295 CNS, 61.1%. The growth with SF-539 CNS is 68.3%; in the test with M14 melanoma it was 89.6%.
Regarding `FC(F)(F)c1cccc(-n2nnc3cnc(Nc4ccc(N5CCCCC5)cc4)nc32)c1`, the growth was 57.6% in the test on DU-145 prostate; 67.3% with K-562 leukemia; 41.6% in the test on MALME-3M melanoma; 58.7% in the test with MDA-MB-231 breast; 55.5% with SF-268 CNS; 93.6% in the test on SF-295 CNS. In addition, the growth in the test on SF-539 CNS was 90.7%; in the test with UACC-257 melanoma it was 63.4%; in the test on M14 melanoma, 33.8%.
With `C/C1=C\CCC2(C)OC2CC2CCC(C)(O)C(CC1)C2(C)C` (stereo not given), the growth is 96.1% in the test with DU-145 prostate; 104% with K-562 leukemia; 93.5% in the test on MALME-3M melanoma; 105% with MDA-MB-231 breast; 103% in the test on SF-268 CNS; 55.5% in the test on SF-295 CNS. For the same compound, the values for the growth with SF-539 CNS and with M14 melanoma were 88.1% and 98.7%, respectively.
Turning to `COc1ccc(NC(=O)/N=c2\oc3c(OC)cccc3cc2-c2cc3ccccc3[nH]2)cc1`, the growth in the test with DU-145 prostate is 69.3%; in the test with K-562 leukemia it was 86.3%; in the test on MALME-3M melanoma it was 57.3%; in the test with MDA-MB-231 breast, 36.3%; in the test on SF-268 CNS, 70%; in the test on SF-295 CNS, 52.1%. For the same compound, the results for the growth in the test with SF-539 CNS and with M14 melanoma were 35.3% and 93.5%, respectively.
As to `COC(=O)c1ccc2nc(-c3cc4ccccc4n3C)n(CCCCOc3cc4c(cc3OC)C(=O)N3CCC[C@H]3C=N4)c2c1`, the growth in the test on DU-145 prostate was 22.1%; in the test on K-562 leukemia, 44.6%; in the test on MALME-3M melanoma it was -80.1% (active); in the test on MDA-MB-231 breast, -14.7% (active); in the test with SF-268 CNS, 1.79% (active); with SF-295 CNS, -26.7% (active). In addition, the growth is -13.8% (active) in the test on SF-539 CNS and -12.7% (active) in the test on M14 melanoma.
For the compound `Nc1nc(-c2cc3ccccc3o2)cc(=O)c(=O)[nH]1`, the growth with DU-145 prostate was 108%; in the test with K-562 leukemia, 103%; in the test on MALME-3M melanoma it was 94.3%; in the test on MDA-MB-231 breast, 98.3%; with SF-268 CNS, 96.5%; in the test with SF-295 CNS, 109%. For the same compound, the figures for the growth in the test with SF-539 CNS and in the test with M14 melanoma were 89.3% and 106%, respectively.
Regarding `Nc1c(C(=O)Nc2cccc(C(F)(F)F)c2)sc2nc3c(cc12)C(O)CCC3` (stereo not given), the growth is 9.15% (active) in the test on DU-145 prostate; 14.4% in the test with K-562 leukemia; 51.2% in the test with MALME-3M melanoma; 61.9% in the test on MDA-MB-231 breast; 45.6% with SF-268 CNS; 27.2% in the test with SF-295 CNS. For the same compound, the growth in the test on SF-539 CNS is 21.6%; with UACC-257 melanoma, 44.2%; with M14 melanoma, 30.9%.
`COc1cccc(-n2cc(-c3nc(Cl)c4ccccc4n3)nn2)c1`: the growth is 107% in the test on DU-145 prostate; 97.9% in the test with K-562 leukemia; 104% in the test with MALME-3M melanoma; 107% in the test on MDA-MB-231 breast; 105% in the test on SF-268 CNS; 93.2% in the test with SF-295 CNS. In addition, the figures for the growth in the test on SF-539 CNS, with UACC-257 melanoma and with M14 melanoma were 108%, 110% and 106%, respectively.
On to `COc1cc(CCn2nnc3c(Nc4ccc(N5CCOCC5)cc4)ncnc32)cc(OC)c1`, for which the growth with DU-145 prostate is 99.3%; in the test with K-562 leukemia, 44.4%; in the test with MALME-3M melanoma, 100%; with MDA-MB-231 breast it was 91.9%; with SF-268 CNS it was 99.7%; with SF-295 CNS, 100%. Moreover, the growth is 87.5% in the test with SF-539 CNS, 102% in the test on UACC-257 melanoma and 85.5% in the test on M14 melanoma.
